Target: RUNX1 (Homo sapiens, UniProt Q01196 1-453)
Test: custom PBM; custom protein-binding microarray; buffer, salt, pH and temperature not stated; high values mean tight binding
Settings: dsDNA, one strand shown

RUNX1, sequence (Q01196 whole entry): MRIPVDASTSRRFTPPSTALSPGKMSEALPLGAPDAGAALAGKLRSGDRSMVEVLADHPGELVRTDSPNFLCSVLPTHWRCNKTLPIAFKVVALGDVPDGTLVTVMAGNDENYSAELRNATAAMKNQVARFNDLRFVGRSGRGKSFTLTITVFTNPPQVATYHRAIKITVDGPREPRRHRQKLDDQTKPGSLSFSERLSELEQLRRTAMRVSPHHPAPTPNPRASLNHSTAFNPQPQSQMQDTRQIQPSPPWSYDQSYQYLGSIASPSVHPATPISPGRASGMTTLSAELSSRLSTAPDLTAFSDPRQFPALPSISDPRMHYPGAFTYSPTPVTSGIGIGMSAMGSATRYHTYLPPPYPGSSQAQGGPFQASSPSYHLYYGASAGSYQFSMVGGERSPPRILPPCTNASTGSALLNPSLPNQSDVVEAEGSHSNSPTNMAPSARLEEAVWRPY

Row | Sequence | binding signal
1 | GCGCACATTTCCCGTTAATCATACACGCACACATACACATACACACATACACATACGCAC | 11 log fluorescence intensity
2 | GCGCACATTGCCCGTAAATCATACACGCACACATACACATACACACATACACATACGCAC | 10.9 log fluorescence intensity
3 | CGCGCACTCTGTGGTTGGGCACATACGCACACATACACATACACACATACACATACGCAC | 11.6 log fluorescence intensity
4 | GCATACGGCTGACGTGAGCCACATACGCACACATACACATACACACATACACATACGCAC | 10.9 log fluorescence intensity
5 | GCGCACATTTCCCGTAACTCATACACGCACACATACACATACACACATACACATACGCAC | 11 log fluorescence intensity
6 | GCATACGGCTGACGTAAGCCACATACGCACACATACACATACACACATACACATACGCAC | 11 log fluorescence intensity
7 | CGCGCACTCTGTGGTTGCTCACATACGCACACATACACATACACACATACACATACGCAC | 11.4 log fluorescence intensity
8 | GCGCATATTTCCCGTAAATCATACACGCACACATACACATACACACATACACATACGCAC | 10.9 log fluorescence intensity
9 | CGCGCACTCTGTGGTTGCACACATACGCACACATACACATACACACATACACATACGCAC | 11.6 log fluorescence intensity
10 | CGCGCACTCTGCGGTTGCGCACATACGCACACATACACATACACACATACACATACGCAC | 12.8 log fluorescence intensity
11 | CGCGCACTCTGTGGTTTCGCACATACGCACACATACACATACACACATACACATACGCAC | 12.3 log fluorescence intensity
12 | CGCGCACTCTGTGTTTGCGCACATACGCACACATACACATACACACATACACATACGCAC | 11 log fluorescence intensity
13 | GCATACGGCCGACGTCAGCCACATACGCACACATACACATACACACATACACATACGCAC | 11 log fluorescence intensity
14 | GCATACGGTTGACGTCAGCCACATACGCACACATACACATACACACATACACATACGCAC | 11 log fluorescence intensity
15 | GCGCACATTTCTCGTAAATCATACACGCACACATACACATACACACATACACATACGCAC | 10.9 log fluorescence intensity
16 | CGCGCACTCTGTGGATGCGCACATACGCACACATACACATACACACATACACATACGCAC | 10.9 log fluorescence intensity
17 | GCGCACATTTCCCCTAAATCATACACGCACACATACACATACACACATACACATACGCAC | 10.9 log fluorescence intensity
18 | GCGCACATTTCCCGTAAATTATACACGCACACATACACATACACACATACACATACGCAC | 10.9 log fluorescence intensity

Reference: paper PMC6602471
